# Source: PubChem BioAssay (NCATS)
# Inconclusive results are not listed. Unmarked numbers belong to inactive results. Active and inactive are the calls of the source. The call rests on the fitted dose curve.
# Assay: Validation screen for inhibitors of Lassa infection (AID 463096)
# Settings: Lassa virus infection, cell-based; series mostly up to 46.1 µM; activity change, negative = inhibition: at the top concentration
# On the % scale 0 is the no-effect control and ±100 the full control effect.
SMILES,"activity change, negative = inhibition [%]",outcome
CC(C)NNC(=O)c1ccncc1,24.9,–
CN(C)CCOC(=O)COc1ccc(Cl)cc1,-4.64,–
CCCNC(C)C(=O)Nc1ccccc1C (configuration not stated),-7.81,–
CN1CCN(CC(=O)N2c3ccccc3C(=O)Nc3cccnc32)CC1,31.3,–
Cc1nc2c([nH]1)c(=O)n(C)c(=O)n2Cc1ccco1,-20.7,–
CO/N=C(\C(=O)N[C@@H]1C(=O)N2C(C(=O)O)=C(COC(C)=O)CS[C@H]12)c1csc(N)n1 (stereo in doubt),2.58,–
CN1C(C(=O)Nc2ccccn2)=C(O)c2ccccc2S1(=O)=O,0.221,–
C[C@](N)(Cc1ccc(O)cc1)C(=O)O,-4.15,–
COc1ccc2[nH]cc(CCNC(C)=O)c2c1,35.2,–
Cn1c(=O)c2[nH]cnc2n(C)c1=O,17.8,–
FC(F)(F)c1ccccc1-n1ccnc1,13.4,–
CC(C)NCC(O)c1cc(O)cc(O)c1 (configuration not stated),-13.7,–
CC(=O)OC(C)C[N+](C)(C)C (configuration not stated),2.56,–
CC(C)(C)NCC(O)c1cc(O)cc(O)c1 (configuration not stated),13.3,–
CCN1CCC[C@H]1CNC(=O)c1c(O)c(Cl)cc(Cl)c1OC,15.8,–
COCCOC(=O)C1=C(C)NC(C)=C(C(=O)OC(C)C)C1c1cccc([N+](=O)[O-])c1 (configuration not stated),-20.6,–
CC(C)(Oc1ccc(C2CC2(Cl)Cl)cc1)C(=O)O (configuration not stated),-5.88,–
CC(C)NCC(O)c1ccc(NS(C)(=O)=O)cc1 (configuration not stated),-10.5,–
CC(=O)OCC1=C(C(=O)O)N2C(=O)[C@@H](NC(=O)Cc3cccs3)[C@H]2SC1,-1.92,–

SMILES,"activity change, negative = inhibition [%]",outcome
NCCCCCC(=O)O,5.4,–
C[N+](C)(C)CCCCCC[N+](C)(C)C,–,inactive
CC(CCc1ccc(O)cc1)NCCc1ccc(O)c(O)c1 (configuration not stated),-20.3,–
O=C(O)CN(CCN(CC(=O)O)CC(=O)O)CCN(CC(=O)O)CC(=O)O,-18.9,–
NCCS(=O)(=O)O,-2.5,–
CN=C(NC#N)Nc1ccc(C2=NNC(=O)CC2C)cc1 (configuration not stated),-16,–
O=c1c(-c2ccc(O)cc2)coc2cc(O)cc(O)c12,-2.61,–
CC(C)C(=O)c1c(C(C)C)nn2ccccc12,5.98,–
Nc1cc(=O)[nH]c(N)n1,10.9,–
CN(C)C(=O)Oc1ccc[n+](C)c1,-3.52,–
CCn1cc(C(=O)O)c(=O)c2cc(F)c(N3CCNC(C)C3)c(F)c21 (configuration not stated),14.1,–
Cc1nc2ccccn2c(=O)c1CCN1CCC(C(=O)c2ccc(F)cc2)CC1,7.37,–
O=C(NCC1CCCCN1)c1cc(OCC(F)(F)F)ccc1OCC(F)(F)F (configuration not stated),0.275,–
C[C@H]1O[C@@H](n2cc(F)c(=O)[nH]c2=O)[C@H](O)[C@@H]1O,-14.9,–
NCCCNCCSP(=O)(O)O,25.6,–
CCO/C([O-])=N/c1c[n+](N2CCOCC2)no1,26.3,–
c1ccc2c(c1)CCCC2C1=NCCN1 (configuration not stated),0.121,–
NC(=O)N1c2ccccc2C=Cc2ccccc21,1.31,–
